Experimental data reported in the supplement of paper PMC11732987, “Enantioselective OTUD7B fragment discovery through chemoproteomics screening and high-throughput optimisation” (Communications Chemistry, 2025).

Columns and labels:
Assay in all cases: log2 ratio of Biotin-Ahx-Ub-VS probe labelling (fragment/DMSO); higher = less target engagement (more negative = stronger competition), active = hit call of the paper (q ≤ 0.05, log2 ratio ≤ -1)
Settings in all cases: compound concentration: 200 uM; treatment time: 3 h
USP42 = target: T1, USP42 (UniProt Q9H9J4)
T1 sequence (whole entry): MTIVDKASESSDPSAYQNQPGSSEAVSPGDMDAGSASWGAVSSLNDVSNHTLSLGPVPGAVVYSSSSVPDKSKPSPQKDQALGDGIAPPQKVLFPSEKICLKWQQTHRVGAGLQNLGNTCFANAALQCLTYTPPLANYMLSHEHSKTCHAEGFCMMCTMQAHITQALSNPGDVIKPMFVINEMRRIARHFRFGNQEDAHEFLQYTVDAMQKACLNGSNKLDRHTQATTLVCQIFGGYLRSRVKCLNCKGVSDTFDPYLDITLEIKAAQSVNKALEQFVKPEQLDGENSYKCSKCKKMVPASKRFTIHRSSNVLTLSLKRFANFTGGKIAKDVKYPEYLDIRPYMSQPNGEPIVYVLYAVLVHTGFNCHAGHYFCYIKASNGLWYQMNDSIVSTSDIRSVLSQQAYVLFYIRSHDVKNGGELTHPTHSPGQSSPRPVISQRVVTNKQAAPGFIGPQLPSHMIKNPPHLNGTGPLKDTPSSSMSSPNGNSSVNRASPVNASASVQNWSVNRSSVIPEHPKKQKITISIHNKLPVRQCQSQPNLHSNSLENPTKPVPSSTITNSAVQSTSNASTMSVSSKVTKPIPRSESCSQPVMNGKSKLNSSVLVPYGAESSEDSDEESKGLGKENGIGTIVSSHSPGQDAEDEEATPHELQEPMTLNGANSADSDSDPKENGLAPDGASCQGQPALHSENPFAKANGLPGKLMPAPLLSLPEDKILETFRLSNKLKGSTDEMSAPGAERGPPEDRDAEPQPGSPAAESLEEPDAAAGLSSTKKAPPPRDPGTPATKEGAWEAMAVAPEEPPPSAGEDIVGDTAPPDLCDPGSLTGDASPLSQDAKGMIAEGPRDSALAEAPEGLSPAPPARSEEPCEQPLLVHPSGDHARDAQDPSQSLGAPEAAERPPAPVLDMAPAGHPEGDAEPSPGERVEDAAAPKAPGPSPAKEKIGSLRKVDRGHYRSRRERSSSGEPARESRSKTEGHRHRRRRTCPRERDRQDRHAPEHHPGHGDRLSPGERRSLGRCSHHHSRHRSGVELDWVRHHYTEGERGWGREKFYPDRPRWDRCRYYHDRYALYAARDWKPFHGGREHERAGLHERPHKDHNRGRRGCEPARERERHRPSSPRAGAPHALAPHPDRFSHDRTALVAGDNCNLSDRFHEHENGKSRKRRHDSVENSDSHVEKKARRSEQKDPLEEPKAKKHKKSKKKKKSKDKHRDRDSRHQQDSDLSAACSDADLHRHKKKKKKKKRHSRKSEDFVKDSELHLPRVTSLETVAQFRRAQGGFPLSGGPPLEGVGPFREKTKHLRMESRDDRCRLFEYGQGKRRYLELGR
Procedure, shortened: (§1)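 HEK293T lysate, 495 µg per sample in Tris/CHAPS/IGEPAL buffer with protease inhibitors, was treated in triplicate with fragment at 200 µM or vehicle for 3 h and then with Biotin-Ahx-Ub-VS at 0.5 µM final for 1 h. Labelled DUBs were NeutrAvidin-enriched, digested with LysC and trypsin, and run by diaPASEF LC-MS/MS. Spectronaut label-free quantities were global-median-normalised, and values are average log2 fragment/vehicle ratios by unpaired t-test on proteins with ≥2 unique peptides.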

USP46 = USP46 (UniProt P62068)
Procedure, shortened: as §1

USP47 = target: T2, USP47 (UniProt Q96K76)
T2 sequence (whole entry): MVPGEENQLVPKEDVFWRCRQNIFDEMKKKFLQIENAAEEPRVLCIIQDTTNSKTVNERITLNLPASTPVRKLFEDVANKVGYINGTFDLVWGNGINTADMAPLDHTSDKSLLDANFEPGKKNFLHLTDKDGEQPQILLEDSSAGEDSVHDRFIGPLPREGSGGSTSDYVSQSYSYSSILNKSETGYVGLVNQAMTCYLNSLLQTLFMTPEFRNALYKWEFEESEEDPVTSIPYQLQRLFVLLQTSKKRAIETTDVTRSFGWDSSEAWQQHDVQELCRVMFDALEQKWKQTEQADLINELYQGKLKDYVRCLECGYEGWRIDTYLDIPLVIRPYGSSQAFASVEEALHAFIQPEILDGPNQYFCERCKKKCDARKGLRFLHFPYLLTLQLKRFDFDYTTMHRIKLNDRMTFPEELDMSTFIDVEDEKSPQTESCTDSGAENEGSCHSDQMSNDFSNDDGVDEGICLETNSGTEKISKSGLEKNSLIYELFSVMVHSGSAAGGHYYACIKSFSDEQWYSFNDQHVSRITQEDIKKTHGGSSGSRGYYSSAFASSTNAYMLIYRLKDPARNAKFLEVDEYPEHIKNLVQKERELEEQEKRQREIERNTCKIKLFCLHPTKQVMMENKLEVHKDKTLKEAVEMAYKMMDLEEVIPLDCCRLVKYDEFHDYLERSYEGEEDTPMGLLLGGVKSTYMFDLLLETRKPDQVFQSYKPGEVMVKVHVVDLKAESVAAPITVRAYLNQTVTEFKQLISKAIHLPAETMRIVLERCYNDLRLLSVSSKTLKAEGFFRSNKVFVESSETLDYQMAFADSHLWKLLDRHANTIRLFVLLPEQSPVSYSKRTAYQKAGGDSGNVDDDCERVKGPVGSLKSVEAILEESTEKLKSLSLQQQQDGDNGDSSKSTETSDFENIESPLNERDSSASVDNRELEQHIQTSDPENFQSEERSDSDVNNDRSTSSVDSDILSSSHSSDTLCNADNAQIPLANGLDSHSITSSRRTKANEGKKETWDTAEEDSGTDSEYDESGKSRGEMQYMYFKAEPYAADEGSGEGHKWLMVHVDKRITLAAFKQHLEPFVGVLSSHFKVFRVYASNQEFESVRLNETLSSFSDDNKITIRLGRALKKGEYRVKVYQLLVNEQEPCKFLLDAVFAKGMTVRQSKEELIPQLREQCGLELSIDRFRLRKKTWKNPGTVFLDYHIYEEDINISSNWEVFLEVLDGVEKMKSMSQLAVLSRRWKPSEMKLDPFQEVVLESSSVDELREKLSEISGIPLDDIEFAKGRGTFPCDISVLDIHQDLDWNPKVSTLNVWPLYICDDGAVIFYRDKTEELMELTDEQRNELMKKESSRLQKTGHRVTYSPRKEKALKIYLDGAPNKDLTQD
Procedure, shortened: as §1

USP48 = target: T3, USP48 (UniProt Q86UV5)
T3 sequence (whole entry): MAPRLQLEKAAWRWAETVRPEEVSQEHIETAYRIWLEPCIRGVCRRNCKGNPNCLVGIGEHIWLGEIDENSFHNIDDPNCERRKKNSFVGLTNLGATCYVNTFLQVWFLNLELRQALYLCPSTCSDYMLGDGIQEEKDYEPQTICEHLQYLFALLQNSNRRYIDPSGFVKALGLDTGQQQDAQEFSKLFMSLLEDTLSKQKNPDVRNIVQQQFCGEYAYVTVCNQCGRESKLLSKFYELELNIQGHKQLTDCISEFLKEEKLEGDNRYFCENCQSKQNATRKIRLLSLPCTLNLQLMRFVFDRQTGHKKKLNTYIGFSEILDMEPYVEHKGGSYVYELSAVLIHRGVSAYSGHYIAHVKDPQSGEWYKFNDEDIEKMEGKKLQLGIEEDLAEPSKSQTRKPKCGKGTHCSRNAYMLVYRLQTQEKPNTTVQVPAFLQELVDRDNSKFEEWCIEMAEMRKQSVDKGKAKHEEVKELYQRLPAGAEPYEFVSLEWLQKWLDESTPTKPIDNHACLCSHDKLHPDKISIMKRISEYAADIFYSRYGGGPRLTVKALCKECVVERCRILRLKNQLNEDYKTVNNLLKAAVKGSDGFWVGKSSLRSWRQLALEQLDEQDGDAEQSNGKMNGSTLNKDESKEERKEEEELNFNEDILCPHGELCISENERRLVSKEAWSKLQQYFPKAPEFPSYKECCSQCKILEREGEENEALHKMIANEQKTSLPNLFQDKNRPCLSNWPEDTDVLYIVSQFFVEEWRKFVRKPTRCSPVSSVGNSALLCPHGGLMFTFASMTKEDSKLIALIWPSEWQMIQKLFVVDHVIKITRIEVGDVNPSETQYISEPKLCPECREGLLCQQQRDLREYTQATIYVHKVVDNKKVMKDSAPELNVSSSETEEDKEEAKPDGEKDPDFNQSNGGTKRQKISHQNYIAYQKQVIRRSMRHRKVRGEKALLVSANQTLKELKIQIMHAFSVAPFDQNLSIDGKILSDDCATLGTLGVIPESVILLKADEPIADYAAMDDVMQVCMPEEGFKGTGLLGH
Procedure, shortened: as §1

USP5 = target: T4, USP5 (UniProt P45974)
T4 sequence (whole entry): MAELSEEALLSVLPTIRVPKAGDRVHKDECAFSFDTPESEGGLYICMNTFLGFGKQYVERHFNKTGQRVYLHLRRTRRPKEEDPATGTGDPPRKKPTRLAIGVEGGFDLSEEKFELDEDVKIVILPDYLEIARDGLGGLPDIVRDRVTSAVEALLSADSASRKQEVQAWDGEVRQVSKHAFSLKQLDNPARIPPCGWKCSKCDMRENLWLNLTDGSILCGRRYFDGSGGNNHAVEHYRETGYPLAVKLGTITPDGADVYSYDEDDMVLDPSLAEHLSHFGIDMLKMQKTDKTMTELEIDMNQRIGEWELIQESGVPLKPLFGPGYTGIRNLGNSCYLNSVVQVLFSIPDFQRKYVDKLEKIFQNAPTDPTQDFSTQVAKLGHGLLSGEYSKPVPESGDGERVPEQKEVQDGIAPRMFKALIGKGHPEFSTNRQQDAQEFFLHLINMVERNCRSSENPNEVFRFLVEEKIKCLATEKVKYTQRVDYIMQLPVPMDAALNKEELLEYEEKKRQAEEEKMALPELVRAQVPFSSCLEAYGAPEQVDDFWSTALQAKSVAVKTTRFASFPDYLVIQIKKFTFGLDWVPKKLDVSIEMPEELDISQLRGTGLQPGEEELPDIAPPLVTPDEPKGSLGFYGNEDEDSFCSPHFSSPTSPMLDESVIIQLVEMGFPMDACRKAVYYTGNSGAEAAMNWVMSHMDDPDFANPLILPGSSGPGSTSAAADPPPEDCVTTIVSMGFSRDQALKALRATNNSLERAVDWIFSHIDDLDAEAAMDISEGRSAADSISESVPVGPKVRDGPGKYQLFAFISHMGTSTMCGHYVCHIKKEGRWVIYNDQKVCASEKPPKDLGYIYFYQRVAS
Procedure, shortened: as §1

USP54 = USP54 (UniProt Q70EL1)
Procedure, shortened: as §1

USP7 = USP7 (UniProt Q93009)
Procedure, shortened: as §1

USP8 = target: T5, USP8 (UniProt P40818)
T5 sequence (whole entry): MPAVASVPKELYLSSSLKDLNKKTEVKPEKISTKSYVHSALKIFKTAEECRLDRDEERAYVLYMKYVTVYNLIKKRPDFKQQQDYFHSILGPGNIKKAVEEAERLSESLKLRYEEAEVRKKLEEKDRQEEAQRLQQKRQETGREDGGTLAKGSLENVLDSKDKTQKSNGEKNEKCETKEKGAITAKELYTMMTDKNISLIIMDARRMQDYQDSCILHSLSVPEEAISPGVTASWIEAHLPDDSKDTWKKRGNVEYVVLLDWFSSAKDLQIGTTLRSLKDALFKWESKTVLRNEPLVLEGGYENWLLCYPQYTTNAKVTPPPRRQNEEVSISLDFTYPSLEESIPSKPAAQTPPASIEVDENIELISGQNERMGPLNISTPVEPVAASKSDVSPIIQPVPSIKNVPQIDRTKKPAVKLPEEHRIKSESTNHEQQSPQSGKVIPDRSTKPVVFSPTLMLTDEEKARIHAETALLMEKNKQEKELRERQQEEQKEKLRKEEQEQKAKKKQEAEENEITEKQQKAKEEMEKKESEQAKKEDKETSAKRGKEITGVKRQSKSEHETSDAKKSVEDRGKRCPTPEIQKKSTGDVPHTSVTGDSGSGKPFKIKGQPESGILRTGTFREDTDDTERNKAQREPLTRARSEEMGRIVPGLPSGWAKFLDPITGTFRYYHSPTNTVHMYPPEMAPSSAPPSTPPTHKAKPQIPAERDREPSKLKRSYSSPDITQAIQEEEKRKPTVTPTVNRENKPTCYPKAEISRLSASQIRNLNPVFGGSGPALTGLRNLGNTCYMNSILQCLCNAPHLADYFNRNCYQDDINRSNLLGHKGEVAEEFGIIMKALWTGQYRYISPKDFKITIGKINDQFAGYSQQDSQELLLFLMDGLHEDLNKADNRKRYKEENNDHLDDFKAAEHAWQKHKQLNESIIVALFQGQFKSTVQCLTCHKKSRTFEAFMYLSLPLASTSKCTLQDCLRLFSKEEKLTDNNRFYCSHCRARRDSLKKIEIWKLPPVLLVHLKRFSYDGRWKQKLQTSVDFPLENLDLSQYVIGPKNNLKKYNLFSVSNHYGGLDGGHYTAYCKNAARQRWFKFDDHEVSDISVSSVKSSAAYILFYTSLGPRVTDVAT
Procedure, shortened: as §1

USP9X = USP9X (UniProt Q93008)
Procedure, shortened: as §1

UniProt O00487 = target: UniProt O00487
Procedure, shortened: as §1

Measured: log2 ratio of Biotin-Ahx-Ub-VS probe labelling

UniProt O00487, sequence (O00487 whole entry): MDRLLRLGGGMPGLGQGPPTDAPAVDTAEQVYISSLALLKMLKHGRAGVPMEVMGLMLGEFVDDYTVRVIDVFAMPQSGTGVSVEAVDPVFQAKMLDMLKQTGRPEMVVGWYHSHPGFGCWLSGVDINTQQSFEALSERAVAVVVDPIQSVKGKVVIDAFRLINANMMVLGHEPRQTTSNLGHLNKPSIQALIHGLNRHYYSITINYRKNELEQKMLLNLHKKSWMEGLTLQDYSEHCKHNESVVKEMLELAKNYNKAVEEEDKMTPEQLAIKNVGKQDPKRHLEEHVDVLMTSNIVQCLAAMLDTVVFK
USP9X, sequence (Q93008 whole entry): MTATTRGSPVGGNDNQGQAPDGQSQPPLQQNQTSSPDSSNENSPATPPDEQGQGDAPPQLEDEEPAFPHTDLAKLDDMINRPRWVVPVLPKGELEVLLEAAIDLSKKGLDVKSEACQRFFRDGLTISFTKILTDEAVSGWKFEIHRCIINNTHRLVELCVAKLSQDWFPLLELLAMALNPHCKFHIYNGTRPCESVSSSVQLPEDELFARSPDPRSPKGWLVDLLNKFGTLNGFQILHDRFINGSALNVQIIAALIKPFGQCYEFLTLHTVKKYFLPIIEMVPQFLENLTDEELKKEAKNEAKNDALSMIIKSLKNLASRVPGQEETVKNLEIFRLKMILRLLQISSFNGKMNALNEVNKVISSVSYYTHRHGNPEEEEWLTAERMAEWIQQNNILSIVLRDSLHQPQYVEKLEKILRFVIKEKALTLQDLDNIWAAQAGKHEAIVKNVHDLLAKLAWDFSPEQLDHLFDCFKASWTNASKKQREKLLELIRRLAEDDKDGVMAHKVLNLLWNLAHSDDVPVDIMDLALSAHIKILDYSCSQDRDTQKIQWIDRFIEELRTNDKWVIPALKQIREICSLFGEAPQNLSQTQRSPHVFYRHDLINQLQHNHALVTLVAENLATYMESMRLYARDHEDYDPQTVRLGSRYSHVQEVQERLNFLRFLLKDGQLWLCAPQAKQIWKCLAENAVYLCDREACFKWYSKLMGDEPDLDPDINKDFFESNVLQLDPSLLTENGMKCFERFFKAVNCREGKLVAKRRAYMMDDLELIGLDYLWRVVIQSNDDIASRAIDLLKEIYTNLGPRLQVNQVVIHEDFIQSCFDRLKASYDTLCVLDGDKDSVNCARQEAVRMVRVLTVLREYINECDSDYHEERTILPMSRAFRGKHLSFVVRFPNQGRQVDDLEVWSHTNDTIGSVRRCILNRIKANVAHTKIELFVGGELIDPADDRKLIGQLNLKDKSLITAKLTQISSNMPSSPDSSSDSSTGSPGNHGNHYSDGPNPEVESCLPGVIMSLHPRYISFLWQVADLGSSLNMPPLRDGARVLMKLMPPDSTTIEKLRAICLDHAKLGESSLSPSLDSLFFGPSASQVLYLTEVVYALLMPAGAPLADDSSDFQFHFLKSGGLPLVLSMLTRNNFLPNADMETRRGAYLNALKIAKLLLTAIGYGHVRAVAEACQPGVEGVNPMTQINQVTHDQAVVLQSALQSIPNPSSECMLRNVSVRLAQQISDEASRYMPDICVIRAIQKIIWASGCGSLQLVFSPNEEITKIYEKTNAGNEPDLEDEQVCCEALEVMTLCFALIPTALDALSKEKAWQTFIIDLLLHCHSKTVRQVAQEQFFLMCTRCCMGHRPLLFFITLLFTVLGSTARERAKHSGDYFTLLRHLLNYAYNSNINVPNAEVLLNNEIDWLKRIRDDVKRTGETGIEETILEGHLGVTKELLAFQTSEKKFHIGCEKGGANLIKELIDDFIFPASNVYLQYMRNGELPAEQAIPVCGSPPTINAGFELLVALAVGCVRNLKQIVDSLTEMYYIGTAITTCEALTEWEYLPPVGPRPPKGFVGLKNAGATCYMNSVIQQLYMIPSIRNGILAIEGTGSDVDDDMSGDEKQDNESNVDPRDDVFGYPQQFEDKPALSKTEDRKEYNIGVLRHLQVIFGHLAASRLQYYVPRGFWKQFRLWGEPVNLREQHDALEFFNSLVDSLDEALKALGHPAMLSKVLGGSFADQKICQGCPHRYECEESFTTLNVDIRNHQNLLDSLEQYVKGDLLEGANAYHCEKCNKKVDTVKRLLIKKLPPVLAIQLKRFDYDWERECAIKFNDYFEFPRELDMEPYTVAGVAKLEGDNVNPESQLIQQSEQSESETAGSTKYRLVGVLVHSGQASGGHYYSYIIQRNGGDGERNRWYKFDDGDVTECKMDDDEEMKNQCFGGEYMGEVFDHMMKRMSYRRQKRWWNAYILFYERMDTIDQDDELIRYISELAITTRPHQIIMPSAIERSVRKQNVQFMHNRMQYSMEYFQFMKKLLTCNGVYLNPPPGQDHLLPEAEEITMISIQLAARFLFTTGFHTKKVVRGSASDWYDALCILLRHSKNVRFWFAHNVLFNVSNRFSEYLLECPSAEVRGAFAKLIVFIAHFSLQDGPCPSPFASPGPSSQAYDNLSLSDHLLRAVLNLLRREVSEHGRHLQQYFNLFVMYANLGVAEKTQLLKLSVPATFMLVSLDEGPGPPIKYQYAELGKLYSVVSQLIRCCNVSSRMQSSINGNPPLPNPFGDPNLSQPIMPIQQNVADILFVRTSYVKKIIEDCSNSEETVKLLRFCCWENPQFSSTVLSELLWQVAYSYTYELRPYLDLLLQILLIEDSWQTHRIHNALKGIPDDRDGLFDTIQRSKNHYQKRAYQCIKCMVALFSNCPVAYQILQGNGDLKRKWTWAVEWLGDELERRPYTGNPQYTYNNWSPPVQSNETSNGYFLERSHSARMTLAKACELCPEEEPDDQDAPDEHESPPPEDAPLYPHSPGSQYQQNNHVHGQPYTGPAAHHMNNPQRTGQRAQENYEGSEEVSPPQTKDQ
USP46, sequence (P62068 whole entry): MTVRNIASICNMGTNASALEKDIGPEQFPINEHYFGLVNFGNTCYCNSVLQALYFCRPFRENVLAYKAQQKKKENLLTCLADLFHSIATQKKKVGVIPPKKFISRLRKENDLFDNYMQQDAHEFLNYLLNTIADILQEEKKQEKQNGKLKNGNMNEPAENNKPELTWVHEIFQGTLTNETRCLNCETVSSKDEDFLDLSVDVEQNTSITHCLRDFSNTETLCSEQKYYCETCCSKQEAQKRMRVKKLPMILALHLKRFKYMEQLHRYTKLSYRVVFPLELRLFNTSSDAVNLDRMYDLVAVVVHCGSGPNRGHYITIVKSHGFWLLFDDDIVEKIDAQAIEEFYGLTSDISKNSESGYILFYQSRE
USP54, sequence (Q70EL1 whole entry): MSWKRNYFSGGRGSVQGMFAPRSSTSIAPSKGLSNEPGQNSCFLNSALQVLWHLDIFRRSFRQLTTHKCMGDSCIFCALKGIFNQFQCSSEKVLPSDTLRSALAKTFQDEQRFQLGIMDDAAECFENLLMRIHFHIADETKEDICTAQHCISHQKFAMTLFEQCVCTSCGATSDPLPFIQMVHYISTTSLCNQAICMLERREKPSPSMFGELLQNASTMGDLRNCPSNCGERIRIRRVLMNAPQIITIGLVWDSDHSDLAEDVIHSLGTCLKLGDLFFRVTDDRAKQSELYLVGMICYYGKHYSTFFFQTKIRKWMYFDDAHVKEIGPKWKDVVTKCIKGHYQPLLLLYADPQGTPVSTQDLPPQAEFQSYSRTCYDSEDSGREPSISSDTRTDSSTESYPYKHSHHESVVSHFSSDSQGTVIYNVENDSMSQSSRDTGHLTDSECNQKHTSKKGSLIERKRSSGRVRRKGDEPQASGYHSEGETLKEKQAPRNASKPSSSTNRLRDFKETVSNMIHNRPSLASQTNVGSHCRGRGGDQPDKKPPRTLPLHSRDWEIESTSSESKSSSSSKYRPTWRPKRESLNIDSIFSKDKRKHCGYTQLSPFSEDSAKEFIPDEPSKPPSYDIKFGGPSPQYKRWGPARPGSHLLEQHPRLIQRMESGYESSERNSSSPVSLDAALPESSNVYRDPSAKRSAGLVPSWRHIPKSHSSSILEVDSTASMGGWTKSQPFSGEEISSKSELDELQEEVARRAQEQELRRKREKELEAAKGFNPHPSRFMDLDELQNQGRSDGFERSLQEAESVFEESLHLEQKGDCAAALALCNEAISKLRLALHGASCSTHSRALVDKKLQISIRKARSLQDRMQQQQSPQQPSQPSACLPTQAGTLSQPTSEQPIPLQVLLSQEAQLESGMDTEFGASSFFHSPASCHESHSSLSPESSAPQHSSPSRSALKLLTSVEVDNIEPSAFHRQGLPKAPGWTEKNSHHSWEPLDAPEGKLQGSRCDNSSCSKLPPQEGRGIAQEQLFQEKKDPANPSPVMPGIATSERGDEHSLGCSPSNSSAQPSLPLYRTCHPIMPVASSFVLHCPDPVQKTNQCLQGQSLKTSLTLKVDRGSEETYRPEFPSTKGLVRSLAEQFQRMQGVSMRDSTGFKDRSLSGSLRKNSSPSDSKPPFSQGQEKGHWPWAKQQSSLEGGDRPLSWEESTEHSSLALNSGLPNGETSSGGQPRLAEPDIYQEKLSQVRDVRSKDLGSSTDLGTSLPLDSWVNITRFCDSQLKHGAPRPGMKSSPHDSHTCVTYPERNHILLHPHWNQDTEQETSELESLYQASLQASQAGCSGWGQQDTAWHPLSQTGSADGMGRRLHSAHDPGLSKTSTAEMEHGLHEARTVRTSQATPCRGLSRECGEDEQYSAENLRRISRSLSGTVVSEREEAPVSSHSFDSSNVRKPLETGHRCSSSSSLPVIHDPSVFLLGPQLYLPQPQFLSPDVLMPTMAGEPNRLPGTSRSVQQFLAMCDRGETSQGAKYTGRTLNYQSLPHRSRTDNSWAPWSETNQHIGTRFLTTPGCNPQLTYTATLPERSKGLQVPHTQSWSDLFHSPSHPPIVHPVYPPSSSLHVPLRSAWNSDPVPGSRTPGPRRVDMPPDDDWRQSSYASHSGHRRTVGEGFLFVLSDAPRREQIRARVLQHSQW

CN1c2ccccc2C(NC(=O)CCl)CS1(=O)=O (stereo not given)
inactive: USP42 -0.0975 | USP46 0.0351 | USP47 -0.132 | USP48 -0.464 | USP5 0.146 | USP54 0.66 | USP7 -0.369 | USP8 -0.341 | USP9X -0.252 | UniProt O00487 -0.206
